PubChem BioAssay
The other results are listed elsewhere or left out. Activity calls are given as the source filed them. Unless noted, no stated cut-off is given here; in the data, active means inhibition above about 33%; inactive means the rest.

Tested on: not listed separately
Test: VP16 transactivation reporter inhibitors, counter-screen for LRH-1 inverse agonist project, cell-based, luminescence, high throughput (AID 651615)
Settings: Gal4-VP16 luciferase reporter cells, at 3.6 µM, hits give high values

Row | Compound | inhibition
1 | O=C(Nc1nonc1NC(=O)c1cccs1)c1cccs1 | 52.7% (active)
2 | CCN(CC)C1=CC(=[N+]2CCCC2)CC(C)(C)C1 | 45.8% (active)
3 | CCCOc1ccc(Cc2c(Cl)nc(SC)nc2NC)cc1 | 35.5% (active)
4 | COc1cccc2c1C(=O)c1c(O)c3c(c(O)c1C2=O)CC(O)(C(C)=O)CC3OC1CC(O)C(O)C(C)O1 (configuration not stated) | 16.1% (inactive)
5 | CCN(CC)S(=O)(=O)c1cc(NC(=O)CNc2cccc(S(=O)(=O)N3CCCC3)c2)ccc1C | 49.1% (active)
6 | Fc1ccc(NC(=S)N2CCCN(c3ccc(C(F)(F)F)cn3)CC2)c(F)c1 | 51.6% (active)

Tested on: not listed separately
Test: Gal4-VP16 luciferase reporter inhibitors, counter-screen for COUP-TFII antagonist project, cell-based, luminescence, HEK293 (AID 687007; in the data active means inhibition above about 13%)
Settings: at 8.5 µM, hits give high values

Row | Compound | inhibition
7 | COc1cccc(CNc2nc(NCc3cccs3)nc3ccsc23)c1 | -0.37% (inactive)
8 | C#Cc1ccc(NC(=O)C2(C)CCN2C(=O)Cc2ccc(-c3ccccc3)cc2)cc1 (configuration not stated) | 6.08% (inactive)
9 | CCCOc1ccc(Cc2c(Cl)nc(SC)nc2NC)cc1 | 2.67% (inactive)

Molecular target: COUP transcription factor 2 (Homo sapiens) (UniProt P24468)
Sequence (P24468 whole entry, looked up): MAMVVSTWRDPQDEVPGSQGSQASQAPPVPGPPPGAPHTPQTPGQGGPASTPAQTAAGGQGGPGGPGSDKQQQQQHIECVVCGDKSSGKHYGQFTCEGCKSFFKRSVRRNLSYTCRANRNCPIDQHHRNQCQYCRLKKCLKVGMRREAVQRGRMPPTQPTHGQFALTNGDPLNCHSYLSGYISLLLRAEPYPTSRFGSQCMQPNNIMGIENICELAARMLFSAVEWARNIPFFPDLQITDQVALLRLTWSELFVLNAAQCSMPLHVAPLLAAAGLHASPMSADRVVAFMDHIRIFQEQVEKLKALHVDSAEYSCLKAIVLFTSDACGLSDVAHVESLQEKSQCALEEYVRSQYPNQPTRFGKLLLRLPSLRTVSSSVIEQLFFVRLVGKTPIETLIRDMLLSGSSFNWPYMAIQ
Test: NR2F2 transcriptional activity inhibitors, confirmation, cell-based, luciferase reporter, HEK293, triplicate (AID 687008;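 active means mean inhibition over three repeats above a set limit taken from the earlier primary screen, cut at about 38% in these data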;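 further: 100% = cells given the luciferase reporter alone without the COUP-TF2 vector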)
Settings: HEK293 NGFI-A luciferase reporter, luminescence; at 8.5 µM; hits give high values

Row | Compound | inhibition
10 | COc1cccc(CNc2nc(NCc3cccs3)nc3ccsc23)c1 | 13.2% (inactive)
11 | C#Cc1ccc(NC(=O)C2(C)CCN2C(=O)Cc2ccc(-c3ccccc3)cc2)cc1 (configuration not stated) | 44.2% (active)
12 | CCCOc1ccc(Cc2c(Cl)nc(SC)nc2NC)cc1 | 44.7% (active)
